Screening results deposited in PubChem by National Center for Advancing Translational Sciences (NCATS).
ALDH1A1 block: qHTS Assay for Inhibitors of Aldehyde Dehydrogenase 1 (ALDH1A1); Aldehyde dehydrogenase 1A1 (Homo sapiens), P00352; Purified ALDH1A1, NADH fluorescence, propionaldehyde substrate; Potency, µM (doses to about 75.3 µM), without a hit: at the top dose activity, negative = inhibition, most hits filed as inhibitors; hit rate 7.3% among 220,000; AID 1030, 2008; active means well fitted inhibition curve with a large enough effect, not every such curve was filed as active; inconclusive means small, poorly fitted or top-dose-only effect, or another doubt; inactive means no such curve, though single readings can be large or run the other way;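 further: plate controls were no enzyme wells and a reference inhibitor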
Target sequence (P00352 whole entry, looked up): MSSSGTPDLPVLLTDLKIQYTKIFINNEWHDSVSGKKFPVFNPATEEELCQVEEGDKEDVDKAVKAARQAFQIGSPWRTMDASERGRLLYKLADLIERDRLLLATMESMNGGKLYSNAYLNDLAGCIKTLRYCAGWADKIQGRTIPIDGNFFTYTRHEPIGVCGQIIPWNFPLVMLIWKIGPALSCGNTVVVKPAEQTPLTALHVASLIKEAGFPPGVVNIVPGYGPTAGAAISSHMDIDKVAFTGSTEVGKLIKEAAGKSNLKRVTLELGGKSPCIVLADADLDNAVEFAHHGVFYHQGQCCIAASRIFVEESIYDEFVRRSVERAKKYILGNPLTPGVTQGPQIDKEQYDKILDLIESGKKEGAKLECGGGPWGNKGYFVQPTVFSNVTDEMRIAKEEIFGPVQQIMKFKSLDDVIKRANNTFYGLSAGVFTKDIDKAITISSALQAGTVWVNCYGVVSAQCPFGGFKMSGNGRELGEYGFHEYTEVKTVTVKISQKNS
HPGD inh: qHTS Assay for Inhibitors of HPGD (15-Hydroxyprostaglandin Dehydrogenase) | purified HPGD, NADH fluorescence kinetic, PGE2 substrate | hit rate 4.3% among 150,000 | Potency, µM, for inactives: at the top dose activity change, negative = inhibition, actives largely listed as inhibitors; active means well fitted inhibition curve with a large enough effect, not every such curve was filed as active; inconclusive means small, poorly fitted or top-dose-only effect, or another doubt; inactive means no such curve, though single readings can be large or run the other way
Target sequence (P15428 whole entry, looked up): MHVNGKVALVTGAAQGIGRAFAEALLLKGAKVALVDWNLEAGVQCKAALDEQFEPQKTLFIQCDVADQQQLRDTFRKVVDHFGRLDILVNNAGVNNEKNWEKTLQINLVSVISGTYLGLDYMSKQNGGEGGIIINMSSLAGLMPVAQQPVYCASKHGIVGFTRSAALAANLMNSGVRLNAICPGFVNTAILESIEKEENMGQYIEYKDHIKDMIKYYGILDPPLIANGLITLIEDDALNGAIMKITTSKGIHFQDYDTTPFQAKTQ
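20 nM HPGD preincubated 15 min at room temperature with compound in 50 mM Tris-HCl pH 8, 0.01% Tween 20. Started with 1 mM NAD+ and 30 uM prostaglandin E2; NADH fluorescence (360/450 nm) read 5 times over 30-s intervals, last minus first.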
IMPase Li inh: qHTS Assay for Identifying the Cell-Membrane Permeable IMPase Inhibitors: Potentiation with Lithium. CHO-M1 cells, IP1 TR-FRET (IP-One), carbachol + lithium. Potency, µM (titrated, usually from 59.4 µM), for the others: at the highest dose activity, negative = IMPase inhibition, usual class: inhibitors. hit rate 0.35% among 210,000;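 further: IP1 builds up when IMPase is blocked and the TR-FRET signal falls; plate controls were basal vehicle for no effect and high inhibitor control for full effect; nearly all actives have a fitted effect of over 50% in size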
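CHO cells stably expressing M1 receptor (2000/well) were cultured 16–30 h, then exposed to compounds with a small lithium addition for 30 min at 37C. IP1 was measured by TR-FRET competition; AC50 from Hill fits.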
Luc counter: Counterscreen for Luciferase (Kinase-Glo TM) Inhibition. Luciferin 4-monooxygenase (Photuris pensylvanica), Q27757. Kinase-Glo luciferase, ATP luminescence, 8 min. Potency, µM (titrated, usually from 38.3 µM), without a hit: top-dose activity change, negative = inhibition, usual class: inhibitors. hit rate 0.28% among 200,000. AID 1379, 2008; further: nearly all actives have a fitted effect of over 60% in size
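Compounds were added to a substrate mix at pH 7.2 (50 mM imidazole, 10 uM ATP, within the enzyme's linear range), followed by Kinase-Glo detection reagent; luminescence was measured after 8 minutes at ambient temperature.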
LMNA splice mod: qHTS Assay for Modulators of Lamin A Splicing | HeLa LMNA splicing GFP/RFP minigene ratio, 48 h | Potency, µM (highest dose often 46.1 µM), for the others: at the highest dose ratio change, negative = inhibition, usual class: inhibitors | hit rate 0.01% among 200,000 | AID 1487, 2009; active means well fitted inhibition curve with a large enough effect in the signal ratio, with a control signal flat, not every such curve was filed as active; inconclusive means small, poorly fitted or top-dose-only effect, or effect the other way, or a change in a side signal; the % refers to the signal ratio
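S3 HeLa stable clones carrying a lamin A-EGFP splicing minigene plus DsRed2 were seeded at 600 cells/well in Opti-MEM with 2% FBS, pin-dosed and incubated 48 h at 37°C. Acumen cytometry (488 nm) gave the GFP/RFP total-intensity ratio.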
* marks the source's active call; other numbers are inactive results; u = inconclusive; x = not tested or not shown; [ ] = dose if it differs, or a comment. Shown are actives, neighbours in structure and some others; about 9% of the full set was active somewhere. Unless noted, the call rests on the fitted dose curve; in most records, active means well fitted curve in the direction sought with a large enough effect; inconclusive means small, poorly fitted or top-dose-only effect, or another doubt; inactive means no such curve, though single readings can be large; an effect the other way counts as inactive or inconclusive. Unless noted, on the % scale 0 is the no-effect control and ±100 the full control effect; potency means the concentration at half of the fitted maximal effect.

SMILES | ALDH1A1 block | HPGD inh | IMPase Li inh | Luc counter | LMNA splice mod
Cc1ccc(NC(=O)CN2C(=O)c3ccccc3Sc3ccc(C(=O)N4CCOCC4)cc32)cc1C | x | x | x | x | -18%[46 µM]
C=C1C(=O)O[C@@H]2[C@H]3O[C@]3(C)CC/C=C(\C)CC[C@@H]12 | 13µM* | x | 19% | x | x
COc1ccc(C2=C(Nc3ccc(F)cc3)c3ccccc3C2=O)cc1 | u | 25µM* | 10%[38.3 µM] | -3% | u
Cc1nc2ccccc2c(=O)n1/N=C/c1ccc(N(C)C)cc1 | 16µM* | -6% | 6%[38.3 µM] | -5% | -5%
CN(C)S(=O)(=O)c1cccc(-c2nn(-c3ccccc3)cc2/C=C(\C#N)c2nc3ccccc3[nH]2)c1 | 7% | -19% | -3% | 1% | -14%
Cc1nc(NS(=O)(=O)c2cccs2)c2c3c(sc2n1)CCC3 | u | -17% | -3%[38.3 µM] | -1% | 9%
CCCCNC(=O)c1ccc2c(c1)ncn2C1CCCCC1 | -3% | 22µM* | 0% | 1% | -13%
CC(C)c1nnc(NC(=O)CSc2nnc(NC(=O)c3c(F)cccc3F)s2)s1 | -8% | x | -3% | 3% | 2%[46 µM]
COC(=O)c1ccccc1NC(=O)CN1C(=O)c2ccccc2S1(=O)=O | 25µM* | -5% | 14%[38.3 µM] | 3% | 14%
CC1(C)CC(=O)C(C(N)=NC(=O)c2ccc([N+](=O)[O-])cc2)=C(O)C1 | 8% | x | -5% | 1% | x
CC1CCCN(C(=O)CSc2nnc3n(C4CCCC4)c(=O)c4ccccc4n23)C1 (stereo not drawn) | 7.9µM* | 20µM* | 20%[38.3 µM] | -3% | 4%
COCCn1c(=O)c(C)nc2cnc(Oc3ccccc3)nc21 | u | x | 2% | x | -1%
CCc1cccc(C)c1NC(=S)NCC1CCN(c2ccc(OC)cc2)C1 (stereo not drawn) | 10µM* | x | 24% | 14% | x
CN(C)/C=N/c1ncn(-c2ncc(C(F)(F)F)cc2Cl)n1 | u | x | -9% | u | u
CC1CCN(C(=S)c2cn(Cc3ccccc3F)c3ccccc23)CC1 | 14µM* | -11% | 19%[38.3 µM] | -6% | u
Cc1nc(N2CCOCC2)c2c(C(=O)N3CCN(c4ccc(Cl)cc4)CC3)c(C)oc2n1 | x | x | x | x | 2%[46 µM]
CSC1(SC2=NCCN2)SC2(NCCN2)S1 | 0.089µM* | -8% | 4% | -6%[7.66 µM] | x
Cc1ccc(Cc2ccc(C(=O)NNC(N)=S)o2)cc1 | u | x | -1% | -2% | 5%[46 µM]
COc1ccc(C(=O)OCCN2CCCCC2)cc1 | 4% | x | 2% | -1% | 17%[46 µM]
CCC1(C)Nc2ccccc2C(=O)N1O (stereo not drawn) | -5% | 25µM* | 2%[38.3 µM] | 3% | 2%
CN1CCC2(CC1)CCN(C(=O)c1ccncc1)CC2 | 11% | 1% | 9% | -4% | x
COc1ccc(Oc2nc3ccccc3nc2C(F)(F)F)cc1 | -1% | -6% | 8%[38.3 µM] | -3% | 1%
O=c1[nH]c(SCc2ccc([N+](=O)[O-])cc2)nc2[nH]ncc12 | 6% | x | 1% | 2% | x
COCCCNC(=O)c1ccc2c(=O)n(CC3CCCO3)c(=S)[nH]c2c1 (stereo not drawn) | u | -16% | -6%[38.3 µM] | 0% | -3%
COc1ccc([C@@H]2[C@H]3C(=O)N(c4cccc(C(F)(F)F)c4)C(=O)[C@H]3ON2C)cc1 | 14µM* | -18% | 4%[38.3 µM] | 0% | -13%
SMILES | ALDH1A1 block | HPGD inh | IMPase Li inh | Luc counter | LMNA splice mod
Cc1ccc(/C=c2/sc3nnc(-c4ccccc4Cl)n3c2=O)o1 | u | -22% | 6%[38.3 µM] | -3% | 6%
COc1ccc(Cl)cc1CSc1n[nH]c(C)n1 | -5% | 16µM* | 11%[38.3 µM] | 17% | 12%
COc1ccc(NC(=O)N2CCC(CN3CCCC3)CC2)c(OC)c1 | x | x | x | x | -2%[46 µM]
CCc1ccccc1-n1cnc2cc(C(=O)NC3CCCCCC3)ccc21 | x | x | x | x | -8%[46 µM]
CC(C)C1Cc2c(sc(NC(=S)NC(=O)c3ccccc3)c2C#N)CO1 (stereo not drawn) | -6% | -25% | -14% | 2% | 1%
Cc1noc(C)c1C(=O)Nc1sc(C)c(-c2ccccc2)c1C#N | 10µM* | -29% | 4%[38.3 µM] | -3% | u
COc1ccc(C)cc1Nc1cc(C)nc2ncnn12 | 1% | 5µM* | 4% | -1% | 7%
CSc1nc2ccc(S(=O)(=O)NC3CCCCC3)cc2s1 | u | 16µM* | 42%[38.3 µM] | -2% | u
CC1=NNC(=O)C1CCC(=O)N/N=C\c1ccccc1[N+](=O)[O-] (stereo not drawn) | -12% | -14% | -10%[38.3 µM] | -1% | -1%
N=C1C(c2nc3ccccc3c(=O)[nH]2)=C(O)CN1CCO | u | u | 7%[38.3 µM] | 1% | 10%
O=C(CSCc1ccccc1)Nc1ccc(F)cc1F | 24µM* | x | 9% | 1% | x
Cc1ccc(-c2csc3ncnc(-n4nc(C)cc4N)c23)cc1 | 2µM* | -13% | 14%[38.3 µM] | 5% | u
CCOC(=O)c1c(-c2ccc(C)o2)csc1NC(=O)CN1CCOCC1 | -13% | u | 41%[38.3 µM] | 6% | -3%
O=C(CSc1nnc(-c2ccccc2Br)o1)N1CCc2ccccc2C1 | u | 25µM* | 6%[38.3 µM] | 1% | -8%
Cc1ccc2c(CSc3nnc4ccccn34)cc(=O)oc2c1C | u | -12% | -3% | -5% | 7%
CC(=O)OCCN(C)c1cc(SC(C)C)c2nonc2c1[N+](=O)[O-] | u | x | 9% | 0% | u
O=C(/C=C/c1ccccn1)c1cc(Br)ccc1O | 22µM* | x | x | x | x
CC(C)CC(C(=O)NCCc1ccccc1)N1Cc2ccccc2C1=O (stereo not drawn) | x | x | x | x | -6%[46 µM]
COc1ccc(/C=C2\CCn3c2nc2cc(C(=O)O)ccc2c3=O)cc1O | 22µM* | 14µM* | 22% | 0% | -1%
COc1ccc(NC(=O)N2CC3(CCN(C(=O)c4cnccn4)CC3)C2)cc1 | 4% | -7% | -4% | -2% | x
